Shown is part of a subset that was picked to be rich in hits.
RGS12 GoLoco inh = qHTS Assay for Inhibitors of RGS12 GoLoco Motif Activity (Red Fluorophore); Guanine nucleotide-binding protein G(i) subunit alpha-1 (Homo sapiens), P63096; Gai1:RGS12 GoLoco peptide FP, rhodamine, 10 min; Potency, µM (series often up to 61.6 µM), for inactives: at the top dose activity, negative = inhibition, usual class: inhibitors; hit rate 0.44% among 230,000; AID 880, 2007; active = well fitted inhibition curve with a large enough effect, not every such curve was filed as active; inactive = no such curve, though single readings can be large or run the other way; note: nearly all actives have a fitted effect of over 30% in size
Target sequence (P63096 whole entry, looked up): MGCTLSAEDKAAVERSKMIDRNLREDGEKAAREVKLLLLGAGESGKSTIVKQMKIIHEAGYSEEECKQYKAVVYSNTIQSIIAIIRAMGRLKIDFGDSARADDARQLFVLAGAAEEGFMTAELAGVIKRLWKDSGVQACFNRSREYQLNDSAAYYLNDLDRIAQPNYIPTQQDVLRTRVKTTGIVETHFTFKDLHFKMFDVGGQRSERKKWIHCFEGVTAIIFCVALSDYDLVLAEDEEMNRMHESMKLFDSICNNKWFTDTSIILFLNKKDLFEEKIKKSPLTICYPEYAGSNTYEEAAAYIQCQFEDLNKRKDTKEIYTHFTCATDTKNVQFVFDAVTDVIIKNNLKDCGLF
RECQ1 inh-1 = qHTS Assay for Inhibitors of RecQ-Like Dna Helicase 1 (RECQ1); AID 2549, 2010; Potency, µM (titrated, usually from 57.3 µM), for inactives: at the highest dose activity, negative = inhibition, actives largely listed as inhibitors; RECQ1 DNA unwinding, red fluorescence kinetic read; hit rate 0.54% among 240,000;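 note: plate controls were vehicle for no effect and no enzyme for full effect; nearly all actives have a fitted effect of over 30% in size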
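50 nM RECQ1T1 preincubated 15 min with compound in Tris pH 8.0 buffer with MgCl2, DTT, Tween-20 and 2.5 ug/ml poly(dI-dC); started with 200 nM TAMRA/BHQ-2 forked duplex and 2 mM ATP. Unwinding read as fluorescence (525/598 nm), two reads 2 h apart.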
BLM inh = qHTS Assay for Inhibitors of Bloom's syndrome helicase (BLM); RecQ-like DNA helicase BLM (Homo sapiens), P54132; recombinant BLM DNA unwinding, fluorescence dequenching; hit rate 0.2% among 350,000; Potency, µM (titrated, usually from 56.1 µM), without a hit: at the highest dose activity change, negative = inhibition, most hits filed as inhibitors; AID 2528, 2010;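 note: plate controls were vehicle for no effect and no enzyme for full effect; nearly all actives have a fitted effect of over 35% in size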
L3MBTL1 inh = qHTS Assay for the Inhibitors of L3MBTL1; AlphaScreen L3MBTL1–H3K9me1 peptide binding; Potency, µM (top dose mostly 57.1 µM), for inactives: at the top dose activity, negative = inhibition, actives largely listed as inhibitors; hit rate 0.66% among 230,000; AID 485360, 2010; note: nearly all actives have a fitted effect of over 60% in size
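AlphaScreen assay: L3MBTL1 (50 nM final) was preincubated 30 min at room temperature with biotinylated H3(1-15)K9me1 peptide (75 nM final), then 30 min with library compounds; streptavidin donor and nickel chelate acceptor beads (10 ug/mL final) added, 30 min dark.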
JMJD2E inh = qHTS Assay for Inhibitors of Human Jumonji Domain Containing 2E (JMJD2E) | Lysine-specific demethylase 4E (Homo sapiens), B2RXH2 | JMJD2E catalytic domain, FDH-coupled NADH fluorescence (FDH is formaldehyde dehydrogenase) | Potency, µM (titrated, usually from 57.1 µM), inactives show at the top dose activity change, negative = inhibition, hits mostly inhibitors | hit rate 1.6% among 230,000; active = well fitted inhibition curve with a large enough effect, not every such curve was filed as active; inconclusive = small, poorly fitted or top-dose-only effect, or another doubt; inactive = no such curve, though single readings can be large or run the other way;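 note: 0% = wells with enzyme and -100% = buffer wells without enzyme; nearly all actives have a fitted effect of over 50% in size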
APEX1 inh = qHTS Assay for Inhibitors of the Human Apurinic/apyrimidinic Endonuclease 1 (APE1); DNA repair nuclease/redox regulator APEX1 (Homo sapiens), P27695; AID 2517, 2012; recombinant APE1, TAMRA/BHQ-2 abasic DNA cleavage fluorescence; hit rate 0.35% among 350,000; Potency, µM (highest dose often 65.8 µM), inactives show at the top dose activity change, negative = inhibition, most hits filed as inhibitors;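 note: plate controls were vehicle for no effect and reference inhibitor for full effect; nearly all actives have a fitted effect of over 55% in size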
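APE1 at 0.75 nM final was preincubated with compound 15 min at room temperature, then 50 nM double-stranded THF abasic-site substrate (5'-TAMRA/3'-BHQ-2) was added. Fluorescence (ex 525/em 598 nm) was read kinetically; third-minus-first read gave activity.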
RECQ1 conf = Confirmation qHTS Assay for Inhibitors of RecQ-Like Dna Helicase 1 (RECQ1); shares compounds with RECQ1 inh-1; RECQ1 helicase DNA unwinding, fluorescence; Potency, µM (series often up to 229 µM), inactives show at the top dose activity change, negative = inhibition, most hits filed as inhibitors; hit rate 28% among 610; AID 2708, 2010; note: nearly all actives have a fitted effect of over 45% in size
RECQ1 ADP FP = Counterscreen for RECQ1 Inhibitors: ADP Fluorescence Polarization Displacement Assay. hit rate 27% among 530. Potency, µM (doses to about 228 µM), inactives show top-dose activity change, negative = inhibition, most hits filed as inhibitors. ADP fluorescence polarization displacement counterscreen. shares compounds with RECQ1 inh-1; note: nearly all actives have a fitted effect of over 45% in size
RECQ1 inh-2 = Confirmation qHTS Assay for Inhibitors of RecQ-Like Dna Helicase 1 (RECQ1) - Round 2 Cherry Picks. hit rate 15% among 1,100. Potency, µM (doses to about 119 µM), for inactives: at the highest dose activity, negative = inhibition, hits mostly inhibitors. shares compounds with RECQ1 inh-1. AID 504841, 2011. recombinant RECQ1 DNA unwinding, red fluorescence; note: nearly all actives have a fitted effect of over 50% in size
An asterisk follows results filed as active; i = inactive; ? = inconclusive; / = not tested or not shown; ! = a repeat was not active; [ ] = dose if it differs, or a comment. Unless noted, calls come from the whole dose curve; as a rule, active = well fitted curve in the direction sought with a large enough effect; inconclusive = small, poorly fitted or top-dose-only effect, or another doubt; inactive = no such curve, though single readings can be large; an effect the other way counts as inactive or inconclusive. Unless noted, % is set by controls: 0 for no effect and ±100 for the full control effect; potency is the fitted concentration of half-maximal effect.

SMILES	RGS12 GoLoco inh	RECQ1 inh-1	BLM inh	L3MBTL1 inh	JMJD2E inh	APEX1 inh	RECQ1 conf	RECQ1 ADP FP	RECQ1 inh-2
Cc1ccc(NC2=C/C(=N/S(=O)(=O)c3cccs3)c3ccccc3C2=O)cc1	7%	i	-10%	?	3%	-4%	/	/	/
Cc1ccc(NC(=O)CSc2nc(-c3ccc(C(C)(C)C)cc3)nc3cc(=O)[nH]n23)cc1C	/	/	3%	/	/	/	/	/	/
O=C(Cn1nnc2ccccc2c1=O)N[C@@H](Cc1c[nH]c2ccccc12)C(=O)O	6%	7%	0%	9%	-2%	-1%	6%	2%	/
COC(=O)C1=C(C)N(C)C(=S)N(C)C1c1cccc(Br)c1 (stereo not drawn)	-5%	?	-9%	-12%[11.4 µM]	-17%	-3%	/	/	-15%
Cc1cccc(CNc2cc(-c3ccoc3)ncn2)c1	18%	?	-13%	/	?	-3%	/	/	-11%
CCC(C(=O)N1CCN(c2cccc(Cl)c2)CC1)c1ccccc1 (stereo not drawn)	10%	25µM*	-5%	4%	2%	10%	/	/	-21%
Cc1ccc(S(=O)(=O)NCC(=O)N(CC(=O)NCC2CCCO2)Cc2ccco2)cc1 (stereo not drawn)	39%	22µM*	-28%	?	-31%	?	/	/	-14%
CC(=O)OC[C@@H]1O[C@@H](O/N=C2/C[C@@H](O)[C@@H](O)[C@@H]3[C@@H]4C(=O)N(C(C)(C)C)C(=O)[C@H]4CC[C@@H]23)[C@H](OC(C)=O)[C@H](OC(C)=O)[C@@H]1OC(C)=O	/	-2%[11.5 µM]	0%[12.4 µM]	/	/	?	/	/	/
Cc1ccc(CNC(=O)CCS(=O)(=O)c2ccc(Cl)cc2)cc1	/	3%	0%	-3%	-7%	2%	/	/	/
C[C@@](N)(Cc1ccc(O)c(O)c1)C(=O)O	-7%	11µM*!	5%	/	7.9µM*	1.4µM*!	?	?	/
COc1cc(C2NCC(c3ccc(Cl)cc3Cl)c3c2[nH]c2ccccc32)cc(OC)c1OC (stereo not drawn)	-3%	?	-14%	-19%	1%	-5%	/	/	-23%
Cc1nc2cnc(N3CCOCC3)nc2n(Cc2ccc(F)cc2)c1=O	13%	0.63µM*	-9%	/	/	-9%	/	/	-12%
C=CCC(Nc1ccc(OC)cc1)(C(=O)OCC)c1ccccc1 (stereo not drawn)	2%	-1%	-2%	/	0%	3%	/	/	/
CCOc1cc(NC(=O)c2cnccn2)c(OCC)cc1NC(=O)c1cccc(F)c1	14%	-2%	-1%	1%	-2%	-1%	9%	?	/
CC(=O)C(Sc1ccc2nnc(-c3ccc(C)cc3)n2n1)C(C)=O	13%	?	-6%	-12%	-12%	-15%	/	/	?
O=C1/C(=C/c2cccs2)SC(=S)N1NS(=O)(=O)c1ccccc1	-6%	11%	-8%	-14%	-2%	-5%	/	/	/
